# “And” between values parts separate entries of the source, which are not always exact repeats. Equal values may be shown once. Out of some 5,500 compounds screened, about 2,000 (36%) were called active. Not shown: some 18% with an inconclusive outcome. Some of the results follow. A number with no mark means an inactive call. No stated cut-off is given here; in the data, active means normalized growth mostly below about 0.91 (no sharp cut-off); inconclusive means no clear call, values can overlap the other calls; inactive means mostly above about 0.92.
# Assay: chemical genetic growth profiling, strain panel (AID 1159580);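 further: tested at 20 µM; growth read once vehicle control cultures reached saturation at 30 °C; 1 = growth at the plate median or of vehicle wells; lower values mean less growth of the strain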
# Conditions: S. cerevisiae deletion strains, growth OD
smiles,measurement,setting,value
CC(=O)[C@@]1(O)CCC2C3CCC4=CC(=O)CC[C@]4(C)C3CC[C@@]21C (stereo partly drawn),normalized growth,"locus YAL021C, strain ccr4, hits give low values",0.99
same,normalized growth,"locus YAL026C, strain drs2, hits give low values",0.992
same,normalized growth,"locus YAL030W, strain snc1, hits give low values",0.998
same,normalized growth,"locus YBL061C, strain skt5, hits give low values",0.991
same,normalized growth,"locus YBR009C, strain hhf1, hits give low values",0.995
same,normalized growth,"locus YBR021W, strain FUR4, hits give low values",1.01
same,normalized growth,"locus YBR023C, strain chs3, hits give low values",0.995
same,normalized growth,"locus YBR171W, strain sec66, hits give low values",0.985
same,normalized growth,"locus YBR229C, strain ROT2, hits give low values",0.993
same,normalized growth,"locus YBR231C, strain swc5, hits give low values",0.999
same,normalized growth,"locus YBR279W, strain paf1, hits give low values",0.986
same,normalized growth,"locus YCL011C, strain gbp2, hits give low values",0.997
same,normalized growth,"locus YCL016C, strain dcc1, hits give low values",0.992
same,normalized growth,"locus YCL029C, strain bik1, hits give low values",1.01
same,normalized growth,"locus YCL061C, strain MRC1, hits give low values",0.987
same,normalized growth,"locus YCL069W, strain vba3, hits give low values",0.996
same,normalized growth,"locus YCR088W, strain abp1, hits give low values",0.988
same,normalized growth,"locus YDL005C, strain med2, hits give low values",0.975
same,normalized growth,"locus YDL035C, strain GPR1, hits give low values",1.01
same,normalized growth,"locus YDL040C, strain nat1, hits give low values",0.993
same,normalized growth,"locus YDL074C, strain BRE1, hits give low values",1.04
same,normalized growth,"locus YDL101C, strain DUN1, hits give low values",0.996
same,normalized growth,"locus YDL134C, strain PPH21, hits give low values",0.99
same,normalized growth,"locus YDL185W, strain tfp1, hits give low values",1.01
same,normalized growth,"locus YDL192W, strain arf1, hits give low values",0.992
same,normalized growth,"locus YDR001C, strain nth1, hits give low values",0.989
same,normalized growth,"locus YDR069C, strain doa4, hits give low values",0.996
same,normalized growth,"locus YDR101C, strain arx1, hits give low values",1.04
same,normalized growth,"locus YDR137W, strain rgp1, hits give low values",0.815 (active)
same,normalized growth,"locus YDR159W, strain sac3, hits give low values",0.931
same,normalized growth,"locus YDR162C, strain NBP2, hits give low values",0.977
same,normalized growth,"locus YDR195W, strain ref2",0.995
same,normalized growth,"locus YDR297W, strain sur2, hits give low values",0.994
same,normalized growth,"locus YDR318W, strain mcm21, hits give low values",0.99
same,normalized growth,"locus YDR334W, strain swr1, hits give low values",0.992
same,normalized growth,"locus YDR335W, strain msn5, hits give low values",1.01
same,normalized growth,"locus YDR388W, hits give low values",1.01
same,normalized growth,"locus YDR392W, strain spt3, hits give low values",0.891
same,normalized growth,"locus YDR502C, strain sam2, hits give low values",1.01
same,normalized growth,"locus YEL003W, strain gim4, hits give low values",0.999
same,normalized growth,"locus YEL037C, strain rad23, hits give low values",0.993
same,normalized growth,"locus YEL061C, strain CIN8 (second series), hits give low values",0.993
same,normalized growth,"locus YEL061C, strain CIN8, hits give low values",0.995
same,normalized growth,"locus YER015W, strain faa2, hits give low values",0.998
same,normalized growth,"locus YER016W, strain bim1, hits give low values",0.99
same,normalized growth,"locus YER110C, hits give low values",1.01
same,normalized growth,"locus YER111C, strain swi4, hits give low values",0.987
same,normalized growth,"locus YER155C, strain BEM2 (second series), hits give low values",0.995
same,normalized growth,"locus YER155C, strain BEM2, hits give low values",1
same,normalized growth,"locus YER167W, strain BCK2, hits give low values",0.994
same,normalized growth,"locus YFR010W, strain ubp6, hits give low values",1.01
same,normalized growth,"locus YGL078C, strain dbp3, hits give low values",1.04
same,normalized growth,"locus YGL086W, strain mad1, hits give low values",1.03
same,normalized growth,"locus YGL167C, strain pmr1, hits give low values",0.983
same,normalized growth,"locus YGL173C, strain kem1, hits give low values",0.99
same,normalized growth,"locus YGL227W, strain vid30, hits give low values",0.994
same,normalized growth,"locus YGL240W, strain doc1, hits give low values",0.989
same,normalized growth,"locus YGL248W, strain PDE1, hits give low values",0.985
same,normalized growth,"locus YGL253W, strain hxk2, hits give low values",0.997
same,normalized growth,"locus YGR078C, strain PAC10, hits give low values",0.991
same,normalized growth,"locus YGR135W, strain pre9, hits give low values",0.966
same,normalized growth,"locus YGR252W, strain gcn5, hits give low values",1.04
same,normalized growth,"locus YHR013C, strain ard1, hits give low values",0.989
same,normalized growth,"locus YHR027C, strain rpn1, hits give low values",0.992
same,normalized growth,"locus YHR030C, strain SLT2, hits give low values",1 and 0.968
same,normalized growth,"locus YHR079C, strain IRE1 (second series), hits give low values",1.01
same,normalized growth,"locus YHR079C, strain IRE1, hits give low values",0.983
same,normalized growth,"locus YHR094C, strain hxt1, hits give low values",0.999
same,normalized growth,"locus YHR129C, strain ARP1, hits give low values",0.993
same,normalized growth,"locus YHR142W, strain chs7, hits give low values",0.993
same,normalized growth,"locus YHR200W, strain rpn10, hits give low values",1.02
same,normalized growth,"locus YIL066C, strain RNR3, hits give low values",0.994
same,normalized growth,"locus YIL073C, strain SPO22, hits give low values",1.03
same,normalized growth,"locus YIL125W, strain kgd1, hits give low values",1.03
same,normalized growth,"locus YIR030C, strain dcg1, hits give low values",1.01
same,normalized growth,"locus YJL092W, strain hpr5, hits give low values",0.991
same,normalized growth,"locus YJL095W, strain BCK1 (second series), hits give low values",0.992
same,normalized growth,"locus YJL095W, strain BCK1, hits give low values",0.96 and 0.984
same,normalized growth,"locus YJL115W, strain asf1, hits give low values",0.987
same,normalized growth,"locus YJL129C, strain trk1, hits give low values",0.955
same,normalized growth,"locus YJL134W, strain LCB3, hits give low values",0.998
same,normalized growth,"locus YJL154C, strain vps35, hits give low values",0.987
same,normalized growth,"locus YJL164C, strain tpk1, hits give low values",0.985
same,normalized growth,"locus YJL166W, strain qcr8, hits give low values",0.998
same,normalized growth,"locus YJL168C, strain set2, hits give low values",1
same,normalized growth,"locus YJL187C, strain SWE1 (second series), hits give low values",0.994
same,normalized growth,"locus YJL187C, strain SWE1, hits give low values",0.997
same,normalized growth,"locus YJR043C, strain POL32, hits give low values",1.05
